Source: PubChem BioAssay
Shown are actives, neighbours in structure and some others; about 1.8% of the full set was active somewhere.
GLP1R cytotox: cytotoxic in the GLP-1 receptor inverse agonist counter-screen | HEK293 cAMP-luciferase reporter cells, luminescence, 24 h | Potency, µM (series often up to 38.3 µM), hits mostly inhibitors | actives 0.13% (n = 410,000);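 further: loss of luciferase light is scored as toxicity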
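Luminescence readout: signal drop marks cytotoxicity. Plated cells grew 12 h at 37 °C, 5% CO2, received 23 nL compound for 24 h, then got luciferase reagent, read after 12 min at RT.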
GLP-1R agonist: GLP-1 receptor (human) agonism. actives 0.007% (n = 380,000). Potency, µM (top dose mostly 45.6 µM), hits mostly activators. HEK293 GLP-1R CRE-luciferase, luminescence, 4-6 h; cells express a hypersensitive GLP-1R form
GLP-1R inv ag: GLP-1 receptor (human) inverse agonism | P43220 | actives 1.6% (n = 410,000) | HEK293 GLP-1R CRE-luciferase, luminescence, 24 h; GLP-1R form is constitutively active | Potency, µM (top dose mostly 38.3 µM), most hits filed as inhibitors; further: nearly all actives have a fitted effect of over 55% in size
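HEK293 cells stably co-expressing a cAMP-responsive luciferase reporter and constitutively active GLP-1R were seeded, incubated 12 h, then exposed to compounds for 24 h at 37 C. Luminescence was read 12 min after detection reagent; inverse agonists lower signal.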
RGS4 inhibitor: human RGS4 inhibition | P49798 | Transcreener GDP fluorescence polarization, RGS4-accelerated GTP hydrolysis | Potency, µM (titrated, usually from 114 µM), most hits filed as inhibitors | actives 0.039% (n = 390,000) | AID 504845; further: nearly all actives have a fitted effect of over 75% in size
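MLSMR compounds (23 nl, pin-transferred) preincubated 10 min at room temperature with a 500nM (2x) first reagent, then RGS4 at 900nM (2x) plus Transcreener GDP mix added; fluorescence polarization (620/688 nm) read before and after 90 min at 30 °C.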
GCN5L2 inh: inhibitors of human GCN5L2 histone acetyltransferase; Q92830; GCN5L2 HAT assay, ThioGlo1 CoA-SH fluorescence; Potency, µM (titrated, usually from 58.9 µM), hits mostly inhibitors; actives 0.21% (n = 390,000); AID 504327
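Compounds, pin-transferred from DMSO stocks, meet 20nM GCN5L2 for 15 min before the reaction begins with H3(1-25) peptide (75uM) and acetyl-CoA (70uM). Thiol-reactive ThioGlo1 reports CoA release over 20 min at room temperature.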
PTHR1 ag: PTHR1 (human) receptor agonism. Q03431. Potency, µM (top dose mostly 115 µM), most hits filed as activators. HEK293 GP2 PTHR1 cells, GloSensor cAMP luminescence, 1 h. actives 0.075% (n = 410,000); further: nearly all actives have a fitted effect of over 55% in size
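HEK-293-derived GP2 cells expressing PTHR1 and a GloSensor cAMP reporter, 3,000/well, plated overnight, given luciferin plus IBMX (each 0.5 mM as added) for 1 h at 37 °C, then compound for 1 h at 37 °C. Luminescence was read after 15 min at room temperature.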
Of the large screens only hits and unclear results are named; the others gave an inactive call. The call rests on the fitted dose curve; in most records, active means well fitted curve in the direction sought with a large enough effect; inconclusive means small, poorly fitted or top-dose-only effect, or another doubt; inactive means no such curve, though single readings can be large; an effect the other way counts as inactive or inconclusive.

CCOc1ccc(NC(=O)COc2ccc(S(=O)(=O)NC3CCCCC3)cc2)cc1	none (no result: GLP-1R agonist)
CC(C)(C)n1nnnc1C(c1cccs1)N1CCCc2ccccc21 (stereo not given)	GLP-1R inv ag 11.2µM (no result: GCN5L2 inh)
CCc1cccc(NC(=O)C2CCN(C(=O)c3cnn(-c4ccccc4)c3-n3cccc3)CC2)c1	GLP-1R inv ag inconclusive (no result: GLP-1R agonist)
Cc1ccccc1C(=O)NCC(c1cccnc1)N1CCc2ccccc21 (stereo not given)	none (no result: GLP-1R agonist)
O=C(Nc1cc(Cl)ccc1Cl)c1ccco1	none
CCCC(=O)Nc1nc2c(ncn2[C@@H]2O[C@H]3COP(=O)(O)O[C@@H]3[C@@H]2OC(=O)CCC)c(=O)[nH]1	none (no result: GLP1R cytotox, GLP-1R agonist, GLP-1R inv ag, RGS4 inhibitor, PTHR1 ag)
COc1cc(-c2nn3c(C4CCCCC4)nnc3s2)cc(OC)c1OC	none
c1ccc(CN2CCN(c3nc(-c4ccccn4)nc4ccccc34)CC2)cc1	none
CCCCCNC(=O)c1cccc(S(=O)(=O)N2CC3(C)CC2CC(C)(C)C3)c1 (stereo not given)	GLP-1R inv ag 6.3µM
CC(C)N(Cc1nc(-c2ccc(Cl)cc2)no1)C(=O)C(c1ccccc1)c1ccccc1	GLP-1R inv ag inconclusive
Cc1nnc(SCc2nnc(-c3cccs3)o2)n1Cc1ccccc1	none
Cc1ccc(N(CC(=O)NC2CCCCC2)C(=O)c2ccc(C)s2)cc1	GLP-1R inv ag inconclusive, GCN5L2 inh 4µM
COc1ccccc1-c1nc(-c2ccccn2)no1	GLP-1R inv ag 3.5µM
Cc1cc(SCC(=O)NCC(c2cccs2)N2CCOCC2)c(C)cc1Br (stereo not given)	GLP-1R inv ag 11.2µM
CCOC(=O)Cc1csc(NC(=O)CSc2nnnn2-c2ccc(F)cc2)n1	none
CC(=O)N(CCCN(C)C)CCC(C)CCC=C(C)C (stereo not given)	GLP-1R inv ag 4µM
CCc1ccccc1Nc1nn2c(=O)c3ccc(C(=O)NC(C)c4ccccc4)cc3nc2s1 (stereo not given)	GLP-1R inv ag 5.62µM
CC1COC(=O)C(NNc2ccc(Cl)c(Cl)c2)=N1 (stereo not given)	GLP1R cytotox inconclusive, GLP-1R inv ag 2.2µM
CC(=O)Nc1nc(-c2ccc3c(c2)CCN3C(=O)C2CC2)c(C)s1	GLP-1R inv ag 0.631µM
O=C(Cn1c(C(=O)N2CCN(C3CCCCC3)CC2)cc2sccc21)c1ccccc1	none
CC(=O)NC(c1ccc(C(C)C)cc1)c1c(O)ccc2ccccc12 (stereo not given)	GLP-1R inv ag inconclusive (no result: GCN5L2 inh)
Cc1ccccc1C(=O)N1c2ccccc2OCC1C(C)(C)C (stereo not given)	GLP-1R inv ag inconclusive
Cc1oc(-c2ccccc2F)nc1CS(=O)CC(=O)NC1CCCC1 (stereo not given)	none
CN1CCN(C(CNS(=O)(=O)c2ccc([N+](=O)[O-])cc2)c2ccc(F)cc2)CC1 (stereo not given)	GLP-1R inv ag 11.2µM
Cc1ccc(N2C(=O)N(CC(=O)Nc3ccc([N+](=O)[O-])cc3)C(=O)C2C)cc1 (stereo not given)	GLP-1R inv ag 11.2µM
CCC(C)Sc1cc(-c2nc3cc(C)ccn3c2NC2CCCCC2)ccc1OC (stereo not given)	GLP-1R inv ag inconclusive
Cc1ccc(NC(=O)c2ccc(F)c(S(=O)(=O)NCCc3ccccc3)c2)cc1F	GLP-1R inv ag inconclusive (no result: GLP-1R agonist)
COc1ccc(/C=C/c2onc(C)c2S(=O)(=O)N2CCC(C(=O)N3CCCCCC3)CC2)cc1	GLP-1R inv ag 5µM
Cc1ccc(C(=O)N(CCCN(C)C)c2nc3ccc(Cl)cc3s2)cc1C	GLP1R cytotox inconclusive, GLP-1R inv ag 6.3µM
